The source made the active and inactive calls.
Experiments:
Albumin (Bos taurus) = Albumin (Bos taurus) (UniProt P02769); experiment: compounds binding labelled BSA control protein – biochemical, small-molecule microarray, Alexa647 label, 635/667 nm fluorescence, artefact control for SMM control protein annotation, profiling panel (AID 1118); conditions: BSA-A647 binding, fluorescence 635 nm, higher = more signal;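 further: score merges 667 nm emission intensity and signal-to-noise per printed compound spot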
[1] = probe aXIP binding to arrayed compounds – biochemical, NeuroSMM set, 635/667 nm fluorescence, primary screen (AID 1119); conditions: small-molecule microarray, higher = more signal, called active from +8 up or from −8 down;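 further: probe is the protein aXip251-270 applied at 1 µg/mL to compound-printed slides; binding of probe to printed compounds measured as 667 nm fluorescence plus signal to noise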
[2] = probe aNOTCH3 binding on compound microarray – biochemical, small-molecule microarray, 635/667 nm fluorescence, primary screen (AID 1120); conditions: higher = more signal;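 further: probe is a biotin-tagged antibody raised against NOTCH3 rather than NOTCH3 protein; score merges spot fluorescence near 667 nm with spot signal to noise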
[3] = probe aNOTCH2 binding on compound microarray – biochemical, small-molecule microarray, 635/667 nm fluorescence, primary screen (AID 1121); conditions: higher = more signal;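 further: score merges feature fluorescence read at 667 nm with its signal to noise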
[4] = target: Carbonic anhydrase 2 (Homo sapiens) (UniProt P00918); experiment: compounds binding carbonic anhydrase 2 – biochemical, small-molecule microarray, Alexa647-labelled CAII, profiling panel (AID 1122); conditions: CAII-A647 binding fluorescence, higher = more signal
[5] = COS7 lysate on small-molecule microarray, probe aHis, 635 nm (AID 1123); conditions: COS7 cell lysate, fluorescence, higher = more signal;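 further: z-score combines 667nm fluorescence intensity with signal-to-noise per printed compound spot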
[6] = probe aLAP1 signal on lysate-treated microarray – cell lysate, small-molecule microarray, COS7 lysate, primary screen (AID 1124); conditions: probe aLAP1, fluorescence, higher = more signal;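 further: lysate comes from COS7 cells expressing LAP1 and is applied at 0.3 µg/mL; score merges spot fluorescence near 667 nm with signal-to-noise over triplicate slides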
Sam68 (KHDRBS1) = experiment: compounds binding KHDRBS1 protein – biochemical, small-molecule microarray, 635 nm fluorescence, primary screen (AID 1125); conditions: higher = more signal;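 further: score merges 667 nm channel intensity with signal to noise over triplicate slides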
[7] = tested on: Chordin-like protein 2 (CHRDL2); experiment: compounds binding chordin-like 2 – biochemical, small-molecule microarray, 635 nm fluorescence, primary screen (AID 1126); conditions: fluorescence 635 nm, higher = more signal;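 further: printed compound slides probed with Chrdl2 protein at 4 µg/mL for 1 h at 4 C; score merges 667 nm emission intensity with signal to noise over three replicate slides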
[8] = target: Concanavalin-A (Canavalia ensiformis) (UniProt P02866); experiment: compounds binding concanavalin A lectin – biochemical, small-molecule microarray, Alexa647 label, 635 nm, artefact control for SMM control protein annotation, primary screen (AID 1127); conditions: ConA-A647 binding fluorescence, higher = more signal;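 further: z combines 667 nm emission intensity with signal-to-noise across three replicate slides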
[9] = compounds binding Alexa647 anti-His antibody – biochemical, small-molecule microarray, 635 nm fluorescence, artefact control for SMM control protein annotation, primary screen (AID 1128); conditions: higher = more signal;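 further: score merges feature fluorescence with signal-to-noise for each printed compound spot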
[10] = tested on: Human papillomavirus type 1a E7 protein (residues 1-88); experiment: HPV1a E7 small-molecule binders, primary screen, biochemical, small-molecule microarray, residues 1-88, 635 nm (AID 1129); conditions: small-molecule microarray binding, fluorescence 635 nm; higher = more signal
[11] = target: Focal adhesion kinase 1 (Homo sapiens) (UniProt Q05397); experiment: PTK2 protein binding on printed compound slides – biochemical, small-molecule microarray, 635/667 nm fluorescence, BSA, DTT, primary screen (AID 1130); conditions: 635 nm fluorescence, higher = more signal;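 further: composite of spot emission at 667 nm and signal to noise over triplicate slides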
[12] = tested on: Fibrinogen (Alexa647-labelled); experiment: Alexa647-fibrinogen binding to printed small molecules – biochemical, small-molecule microarray, 635/667 nm fluorescence, artefact control for SMM control-protein annotation, profiling panel (AID 1131); conditions: fibrinogen-A647 binding fluorescence, higher = more signal;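 further: z-score merges 667 nm fluorescence with per-spot signal-to-noise over triplicate slides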
[13] = target: Follistatin (Homo sapiens) (UniProt P19883); experiment: FST protein binding to printed compounds – biochemical, small-molecule microarray, 635/667 nm fluorescence, primary screen (AID 1132); conditions: 635 nm fluorescence, higher = more signal
[14] = target: Fibroblast growth factor 2 (Homo sapiens) (UniProt P09038); experiment: basic fibroblast growth factor binding to printed compounds – biochemical, small-molecule microarray, 635/667 nm fluorescence, primary screen (AID 1133); conditions: FGF2, fluorescence 635/667, higher = more signal
[15] = JC-1 mitochondrial potential readout, lung cancer cells – cell-based, A549, JC-1 fluorescence, basal, 24 h, 100 nL, profiling panel (AID 1138); conditions: higher = more signal;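 further: A549 lung adenocarcinoma cells under basal conditions with no added stimulus; test concentration not given here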
Lefty1 = Lefty1 protein binding to printed compounds – biochemical, small-molecule microarray, 635/667 nm fluorescence, primary screen (AID 1139); conditions: fluorescence 635/667, higher = more signal
[16] = tested on: wheat germ agglutinin (Triticum aestivum), Alexa647-labelled; experiment: Alexa647-WGA lectin binding to printed small molecules – biochemical, small-molecule microarray, 635/667 nm fluorescence, artefact control for SMM control-protein annotation, profiling panel (AID 1140); conditions: WGA-A647 binding, 635 nm fluorescence, higher = more signal;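 further: score merges 667 nm feature emission with signal to noise over triplicate slides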
[17] = target: Luciferin 4-monooxygenase (Photinus pyralis) (UniProt P08659); experiment: inhibition of purified Photinus pyralis luciferase – biochemical, luminescence, purified enzyme, 2006 set, primary screen (AID 1141); conditions: purified firefly luciferase, SteadyGlo luminescence, 30 min; higher = more signal, called active from +8 up or from −8 down;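 further: cell-free assay with purified firefly luciferase at 100 ng per well in PBS; test concentration not given here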
Sequence of Luciferin 4-monooxygenase (Photinus pyralis) (P08659 whole entry, looked up): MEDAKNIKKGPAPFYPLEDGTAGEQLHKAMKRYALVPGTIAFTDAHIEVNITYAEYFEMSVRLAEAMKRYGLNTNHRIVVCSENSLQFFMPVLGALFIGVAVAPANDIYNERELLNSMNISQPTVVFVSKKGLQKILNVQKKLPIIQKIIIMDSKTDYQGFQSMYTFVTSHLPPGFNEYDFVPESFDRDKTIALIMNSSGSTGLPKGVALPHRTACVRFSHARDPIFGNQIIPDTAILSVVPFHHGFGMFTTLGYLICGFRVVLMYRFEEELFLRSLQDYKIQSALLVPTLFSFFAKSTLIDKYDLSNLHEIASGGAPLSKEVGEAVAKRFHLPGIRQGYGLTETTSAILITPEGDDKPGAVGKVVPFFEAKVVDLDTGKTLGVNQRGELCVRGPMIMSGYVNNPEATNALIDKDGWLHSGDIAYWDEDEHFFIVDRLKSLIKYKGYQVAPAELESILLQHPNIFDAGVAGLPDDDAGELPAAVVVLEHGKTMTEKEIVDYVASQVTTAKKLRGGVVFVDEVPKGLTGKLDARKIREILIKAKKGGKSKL

Sequence of Follistatin (Homo sapiens) (P19883 whole entry, looked up): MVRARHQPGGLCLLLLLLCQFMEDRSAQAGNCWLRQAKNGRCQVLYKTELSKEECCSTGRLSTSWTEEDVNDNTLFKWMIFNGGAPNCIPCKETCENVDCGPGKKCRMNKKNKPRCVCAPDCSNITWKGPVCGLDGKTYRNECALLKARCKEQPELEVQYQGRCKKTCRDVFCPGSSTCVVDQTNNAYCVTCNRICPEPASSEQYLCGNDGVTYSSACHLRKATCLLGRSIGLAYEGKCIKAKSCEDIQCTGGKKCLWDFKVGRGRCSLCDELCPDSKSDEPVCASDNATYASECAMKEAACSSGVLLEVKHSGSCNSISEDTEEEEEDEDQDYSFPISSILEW
Sequence of Concanavalin-A (Canavalia ensiformis) (P02866 whole entry, looked up): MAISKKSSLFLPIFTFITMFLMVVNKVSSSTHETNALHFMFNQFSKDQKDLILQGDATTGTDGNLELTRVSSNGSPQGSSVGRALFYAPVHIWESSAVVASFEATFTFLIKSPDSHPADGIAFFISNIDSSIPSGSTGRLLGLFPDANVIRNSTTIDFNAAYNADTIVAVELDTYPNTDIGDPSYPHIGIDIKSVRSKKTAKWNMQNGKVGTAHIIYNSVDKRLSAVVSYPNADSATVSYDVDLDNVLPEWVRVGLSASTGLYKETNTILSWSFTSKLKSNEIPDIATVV
Sequence of Fibroblast growth factor 2 (Homo sapiens) (P09038 whole entry, looked up): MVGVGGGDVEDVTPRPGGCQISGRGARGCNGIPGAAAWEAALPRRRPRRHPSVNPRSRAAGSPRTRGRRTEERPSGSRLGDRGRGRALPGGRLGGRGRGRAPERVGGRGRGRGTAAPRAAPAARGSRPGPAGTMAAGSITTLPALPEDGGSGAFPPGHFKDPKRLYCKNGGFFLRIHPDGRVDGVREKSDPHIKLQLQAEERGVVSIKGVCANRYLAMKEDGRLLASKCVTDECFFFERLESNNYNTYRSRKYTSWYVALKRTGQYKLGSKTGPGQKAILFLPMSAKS
Sequence of Albumin (Bos taurus) (P02769 whole entry, looked up): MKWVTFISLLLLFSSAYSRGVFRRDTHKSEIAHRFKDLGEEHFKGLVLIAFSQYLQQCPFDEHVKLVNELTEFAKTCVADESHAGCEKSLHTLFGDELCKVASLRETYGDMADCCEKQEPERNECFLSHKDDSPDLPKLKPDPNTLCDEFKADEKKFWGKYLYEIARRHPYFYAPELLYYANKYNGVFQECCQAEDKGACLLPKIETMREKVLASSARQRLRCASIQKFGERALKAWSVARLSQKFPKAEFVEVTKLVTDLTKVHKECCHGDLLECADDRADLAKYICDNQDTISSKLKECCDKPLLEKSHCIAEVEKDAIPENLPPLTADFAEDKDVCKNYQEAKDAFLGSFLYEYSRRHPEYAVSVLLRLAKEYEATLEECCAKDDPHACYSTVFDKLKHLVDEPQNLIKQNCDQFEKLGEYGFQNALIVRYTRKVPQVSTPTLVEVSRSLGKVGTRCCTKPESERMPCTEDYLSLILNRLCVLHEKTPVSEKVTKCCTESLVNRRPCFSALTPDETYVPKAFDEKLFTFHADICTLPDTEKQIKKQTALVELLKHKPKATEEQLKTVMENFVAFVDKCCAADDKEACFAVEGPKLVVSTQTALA
Sequence of Focal adhesion kinase 1 (Homo sapiens) (Q05397 whole entry, looked up): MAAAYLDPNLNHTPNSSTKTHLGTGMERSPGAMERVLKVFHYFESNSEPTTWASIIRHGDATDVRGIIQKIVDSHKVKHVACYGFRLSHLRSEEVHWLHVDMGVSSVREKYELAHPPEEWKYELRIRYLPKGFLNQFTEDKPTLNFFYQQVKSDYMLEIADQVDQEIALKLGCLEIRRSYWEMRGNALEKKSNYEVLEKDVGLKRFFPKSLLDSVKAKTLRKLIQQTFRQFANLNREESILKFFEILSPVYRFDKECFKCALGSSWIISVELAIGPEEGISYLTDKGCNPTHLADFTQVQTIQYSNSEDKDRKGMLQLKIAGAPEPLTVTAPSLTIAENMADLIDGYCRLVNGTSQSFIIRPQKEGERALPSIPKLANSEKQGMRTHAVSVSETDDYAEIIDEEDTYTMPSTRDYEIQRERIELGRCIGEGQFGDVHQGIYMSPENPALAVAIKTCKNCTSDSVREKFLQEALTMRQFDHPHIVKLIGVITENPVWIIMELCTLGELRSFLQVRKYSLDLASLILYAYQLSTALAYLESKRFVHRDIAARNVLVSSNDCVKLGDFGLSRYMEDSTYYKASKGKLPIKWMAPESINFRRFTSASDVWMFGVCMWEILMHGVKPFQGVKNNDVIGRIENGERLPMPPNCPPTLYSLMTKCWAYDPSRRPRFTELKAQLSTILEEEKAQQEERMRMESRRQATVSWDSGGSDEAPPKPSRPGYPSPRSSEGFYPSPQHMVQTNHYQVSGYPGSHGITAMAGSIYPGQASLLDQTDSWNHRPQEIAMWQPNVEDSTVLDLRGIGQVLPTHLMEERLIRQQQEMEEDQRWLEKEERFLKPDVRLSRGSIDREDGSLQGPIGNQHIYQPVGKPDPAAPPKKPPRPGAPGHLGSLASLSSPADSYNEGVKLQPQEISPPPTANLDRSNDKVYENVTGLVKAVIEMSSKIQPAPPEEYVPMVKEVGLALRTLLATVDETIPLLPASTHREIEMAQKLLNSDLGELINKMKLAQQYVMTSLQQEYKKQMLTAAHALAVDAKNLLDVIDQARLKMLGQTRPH

SMILES | composite z-score (Albumin (Bos taurus)) | composite Z-score [1] | composite z-score [2] | composite z-score [3] | composite z-score [4] | composite z-score [5] | composite z-score [6] | composite z-score (Sam68 (KHDRBS1)) | composite z-score [7] | composite z-score [8] | composite z-score [9] | composite z-score [10] | composite z-score [11] | composite z-score [12] | composite z-score [13] | composite z-score [14] | z-score [15] | composite z-score (Lefty1) | composite z-score [16] | z-score [17]
O=C1NC(=O)C2C1C=CC(C(O)c1ccc(I)cc1)N2Nc1ccccn1 (stereo not given) | 0.898 | 0.369 (inactive) | -0.0677 | -0.0026 | 0.819 | 2.35 | 1.48 | -0.302 | 0.37 | 0.445 | 2.1 | 0.134 | 0.675 | 0.791 | 0.367 | -0.109 | -0.279 | -0.19 | 1.23 | -0.759 (inactive)
[N-]=[N+]=Nc1ccccc1C[C@@]1(C(=O)N2CCCCC2)N=C(c2ccc(OCCCO)cc2)O[C@@H]1c1ccccc1N=[N+]=[N-] | 0.998 | 0.203 (inactive) | 0.384 | 0.0564 | 0.299 | 1.33 | 0.158 | 1.32 | -0.501 | 1.12 | 2.17 | 1.19 | 0.362 | 0.98 | 1.29 | 0.592 | -1.21 | -0.271 | 1.3 | -2.39 (inactive)
CCCCCCc1nc(-c2ccc(-c3ccc(Cl)c(Cl)c3)o2)cc2c1[Si](C(C)C)(C(C)C)O[C@H]2c1ccccc1 | 0.108 | 1.35 (inactive) | -0.292 | -0.153 | 0.739 | 0.458 | -0.418 | -0.472 | -0.517 | -0.131 | -0.403 | -0.73 | -0.132 | -1.34 | -0.348 | -0.434 | -0.859 | 0.0259 | 1.04 | 0.712 (inactive)
CC(C)(C)OC(=O)CC[C@]1(C(N)=O)N=C(c2ccc(OCCCO)cc2)O[C@H]1c1ccccc1 | 0.963 | 0.0933 (inactive) | 0.405 | 0.133 | 0.848 | 3.21 | 0.834 | 1.25 | -1.34 | 0.32 | 2.07 | 1.2 | 0.35 | 0.407 | 0.839 | 0.29 | 1.04 | -0.388 | 1.48 | -0.47 (inactive)
CC1CC/C=C\[C@H]2OC34C=CCN(Cc5ccccc5)C(=O)[C@H]3N(C(C)CO)C(=O)[C@@H]4C2C(=O)O1 (stereo not given in full) | -0.852 | -0.592 (inactive) | -0.0647 | -0.0846 | 0.331 | -0.412 | -0.0231 | -0.99 | -0.0576 | -0.239 | -0.216 | -0.922 | -0.286 | -0.696 | 0.462 | -0.005 | 0.924 | 1.06 | -0.626 | -0.97 (inactive)
CCOc1ccc(N2C(=O)CSC2c2cccc([N+](=O)[O-])c2)cc1 (stereo not given) | 0.954 | 0.625 (inactive) | 0.133 | -0.14 | 0.36 | 1.63 | 0.181 | 0.829 | 0.428 | 0.789 | 0.798 | 0.636 | 0.65 | 0.71 | 0.0936 | 0.176 | 0.56 | -0.157 | 1.09 | 0.8 (inactive)
C=CCN1C(=O)[C@]2(O[C@H](CCO)[C@@H]([Si](C)(C)c3ccc(OC)cc3)[C@@H]2C)c2cc(N(C=O)c3ccccc3)ccc21 | 0.0925 | 0.111 (inactive) | -0.0967 | -0.0315 | 0.561 | 0.225 | 0.398 | 0.518 | -0.0095 | 0.497 | 0.896 | 0.823 | -0.0453 | -0.16 | -0.193 | -0.129 | -1.08 | 0.148 | 0.792 | -0.914 (inactive)
CC(C)C(=C=CC[C@H](O)c1ccc(CO)o1)CCO | 0.906 | 0.304 (inactive) | -0.111 | -0.148 | 0.756 | 0.514 | 0.792 | 0.856 | 0.0622 | 0.828 | 0.748 | 0.679 | 0.217 | 0.0411 | 1.01 | 0.489 | -0.589 | 1.37 | 0.383 | -0.751 (inactive)

From PubChem BioAssay
